# Bioassay records from PubChem.
# LEDGF integ inh: blockers of LEDGF/p75-dependent integrase strand transfer – biochemical, TR-FRET, high throughput, primary screen; HIV-1 integrase (with human LEDGF/p75); TR-FRET IN-LEDGF/p75 DNA integration, Eu/Cy5; 370,000 compounds, 0.64% hits; AID 743269, 2014; inhibition, % at 3.7 µM;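 active means inhibition above the screen-wide mean plus 3 SD, cut at about 13% in these data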;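 further: signal is the Cy5 over europium emission ratio at 671 and 618 nm; 0% = plate median of compound wells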
# Neddylation inh: inhibitors of cullin neddylation, primary screen, biochemical, TR-FRET, uHTS, NAE and Ubc12 | NEDD8-conjugating enzyme Ubc12 (Homo sapiens) + NEDD8-activating enzyme E1 regulatory … | calls only at 25 µM | 360,000 compounds, 0.58% hits | AID 651699, 2012; in the data active means inhibition above about 36%
# Rin1-Abl PPI inh: inhibitors of Rin1-Abl protein binding, primary screen, biochemical, TR-FRET. Tyrosine-protein kinase ABL1 (Homo sapiens) + Ras and Rab interactor 1 (Homo sapiens), …. inhibition, % at 7.35 µM. 360,000 compounds, 0.4% hits. AID 588664, 2011; in the data active means inhibition above about 5%, passing the limit was not always enough
# UHRF1 binding: UHRF1 methylated DNA binding inhibitors, primary screen, counter-screen for MBD2 inhibitor project, biochemical, TR-FRET, human UHRF1, single concentration. 370,000 compounds, 0.75% hits. UHRF1 binding to methylated oligo. AID 687016, 2013. inhibition, % at 4.4 µM; in the data active means inhibition above about 21%;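 further: UHRF1 SRA domain binding a hemimethylated CpG hairpin DNA probe; 0% = median of test compound wells and 100% = reference inhibitor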
# proKLK7 act: proKLK7 zymogen activators, primary screen, biochemical, fluorescence intensity. Kallikrein-7 (Homo sapiens), P49862. purified proKLK7, EDANS-DABCYL substrate fluorescence; 100% is mature enzyme control, 0% vehicle. activation, % at 7 µM. 370,000 compounds, 0.9% hits;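 active means activation above the mean of all tested compounds plus 3 SD, computed per campaign excluding outliers beyond control limits, cut at about 13% in these data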
# Target sequence (P49862 whole entry, looked up): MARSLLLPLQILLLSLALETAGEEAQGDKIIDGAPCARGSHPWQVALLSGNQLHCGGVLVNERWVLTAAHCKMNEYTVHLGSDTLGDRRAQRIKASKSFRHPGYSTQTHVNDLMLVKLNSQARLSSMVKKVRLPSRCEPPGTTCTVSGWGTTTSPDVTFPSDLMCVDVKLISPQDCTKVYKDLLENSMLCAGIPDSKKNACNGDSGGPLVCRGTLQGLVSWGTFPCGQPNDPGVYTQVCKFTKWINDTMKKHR
# MBD2 inh: inhibitors of MBD2 binding to methylated DNA, primary screen, biochemical, TR-FRET, DNA-binding domain, human | Methyl-CpG-binding domain protein 2 (Homo sapiens), Q9UBB5 | MBD2 binding to methylated oligonucleotide | inhibition, % at 4.4 µM | 370,000 compounds, 0.31% hits | AID 686964, 2013; in the data active means inhibition above about 13%
# proKLK7 act conf: proKLK7 zymogen activators, confirmation, biochemical, fluorescence intensity, triplicate | shares compounds with proKLK7 act | purified proKLK7, EDANS-DABCYL substrate fluorescence; scaled: vehicle 0, mature enzyme 100 | activation, % at 7 µM | 3,200 compounds, 68% hits | AID 686949, 2013;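 active means activation, as change over the incubation, above the mean of all tested compounds plus 3 SD, cut at about 13% in these data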
# EDANS-DABCYL int: EDANS-DABCYL substrate optical interference, artefact control for kallikrein-7 zymogen activator project, biochemical, fluorescence intensity, high throughput; shares compounds with proKLK7 act; activation, % at 7 µM; 3,200 compounds, 80% hits; no enzyme, 4 h; solvent 0%, active enzyme control 100%;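 active means activation above the all-compound mean plus 3 SD, ignoring values outside control-based bounds, cut at about 4.8% in these data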;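 further: value is the 4 h activation minus the activation read at time zero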
# K7 EDANS ctr: EDANS fluorescence interference in dose response, no enzyme | shares compounds with proKLK7 act | EDANS-DABCYL peptide fluorescence interference | EC50, µM | 250 compounds, 20% hits;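 active means compounds that raise the fluorescence signal in this interference counterscreen, with EC50 at or below 10 µM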;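 further: intact quenched peptide substrate alone read at 355 nm excitation and 520 nm emission; signal is fluorescence gain from T0 to T4 after four hours at room temperature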
# The depositor's hits bear a star; i = inactive; nt = no result shown; + = active, no number. Rows were chosen to be rich in hits. Some 3.1% of all compounds tested hit in one or more screens of this group.
SMILES,LEDGF integ inh,Neddylation inh,Rin1-Abl PPI inh,UHRF1 binding,proKLK7 act,MBD2 inh,proKLK7 act conf,EDANS-DABCYL int,others
C[C@@H]1CCC2[C@](C)(CO)[C@@H](O)CC[C@]2(C)[C@@]12CC[C@@](CO)(CC(=O)O)O2 (some centres not stated),-3,i,0,3,0,1,nt,nt,
Cc1cc(=O)oc2c(CN(C)Cc3ccccc3)c(O)ccc12,1,nt,-2,6,75*,1,72*,78*,
COc1ccc(C(=O)N2CCOC2CNC(=O)C(=O)NCc2ccccn2)cc1 (configuration not stated),-1,i,2,-2,0,-4,nt,nt,
COc1ccc2nc(SCC(=O)N(C)C3CCCCC3)c(C#N)cc2c1,4,i,-2,-1,0,-6,nt,nt,
Cc1c(-c2cccc(NC(=O)c3cccs3)c2)nc2ncccn12,-7,nt,-3,2,62*,2,47*,62*,
Cc1cccn2c(=O)c3cc(C(=O)NCc4ccco4)c(=N)n(C(C)C)c3nc12,1,i,-9,-6,26*,-9,7,4,
Cc1nc2[nH]c(=O)c3c(n2n1)NC1=C(C(=O)CC(C)(C)C1)C3c1ccccc1 (configuration not stated),-1,nt,-4,-3,47*,-6,8,11*,
COc1ccccc1-n1c(N)c(C(=O)NCC2CCCO2)c2nc3ccccc3nc21 (configuration not stated),1,nt,-1,-5,14*,-2,-168,-174,
O=C(NC1CCCCN(Cc2cccc(Cl)c2)C1=O)c1cccs1 (configuration not stated),4,nt,nt,9,0,3,nt,nt,
O=C(c1ccco1)N(c1ccccn1)c1ccccn1,-1,i,-3,-1,0,-3,nt,nt,
CC(=O)Nc1ccc(N/C=C/C(=O)c2ccco2)cc1,0,i,-3,-1,1,0,nt,nt,
Cc1ccccc1-n1c2nc(=O)n(C)c(=O)c-2cc2ccccc21,0,nt,-2,-3,21*,-2,30*,19*,K7 EDANS ctr=i
COc1ccc(-c2ccc3nnc(SCC(=O)NCC4CCCO4)n3n2)cc1 (configuration not stated),2,+,0,1,22*,2,31*,18*,K7 EDANS ctr=>70
CCCc1cc(=O)[nH]c2nnc(SCC(=O)Nc3ccc(NC(C)=O)cc3)n12,-4,i,-2,2,-1,4,nt,nt,
C=CCN1C(=O)[C@@H](CC(=O)NCCCC)[C@]2(C(=O)OCC)CCCCC/C=C/12,1,nt,nt,-1,0,-7,nt,nt,
O=C(CSc1nnc(-c2ccccc2F)o1)Nc1ccc(N2CCOCC2)cc1,4,i,1,1,0,-3,nt,nt,
COc1ccccc1-c1c(C)oc2c(CN3CCOCC3)c(O)ccc2c1=O,2,nt,-2,-2,66*,2,69*,79*,
CN(C)CCCNC(=O)C[C@H]1C[C@H](C(=O)N2CCOCC2)[C@@]2(CCC3CCCC3)c3[nH]c4cc(-c5ccco5)ccc4c3CCN2C1=O,1,nt,-4,2,68*,-1,51*,51*,
COc1ccc(-c2cc3nnc(-c4ccccc4)nc3s2)cc1,2,i,-4,3,0,6,nt,nt,
CO[C@@H]1[C@H](O)CC[C@]2(O)CN(c3ccccc3)[C@](C)([C@H](O)CC=C(C)C)[C@@H]12,0,nt,nt,3,1,-3,nt,nt,
COC(=O)c1ccc2c(c1)c(-c1ccccc1)c(-c1ccccc1)n2C,-2,nt,-4,1,0,4,nt,nt,
Cc1cc2oc3cc(NCCC4CCCN4C)ccc3c(=O)c2cc1C (configuration not stated),-1,i,-8,-37,62*,9,68*,64*,
CCOC(=O)N1CCN(C(=O)c2cc3c(=O)n4ccccc4nc3s2)CC1,4,nt,-3,1,17*,-2,90*,78*,
CNc1ccccc1C(=O)OCC(=O)N(CCOC)c1c(N)n(CC(C)C)c(=O)[nH]c1=O,-3,nt,1,2,20*,1,18*,16*,
CN1CCN(c2c(F)cc3c(=O)c(C(=O)O)cn4c3c2SCC4)CC1,5,nt,1,6,98*,2,35*,43*,
SMILES,LEDGF integ inh,Neddylation inh,Rin1-Abl PPI inh,UHRF1 binding,proKLK7 act,MBD2 inh,proKLK7 act conf,EDANS-DABCYL int,others
Cc1ccc(NC(=O)C(C)Sc2nnc3n2CCCCC3)cc1S(=O)(=O)N1CCOCC1 (configuration not stated),0,i,-1,1,0,-2,nt,nt,
CN(C)S(=O)(=O)c1ccc(C(=O)OCCn2cnc3c2c(=O)n(C)c(=O)n3C)cc1,-2,i,0,16,0,9,nt,nt,
Cc1cccc(C(=O)Nc2nc3ncccn3c2-c2ccccc2)c1,4,nt,nt,2,8,7,nt,nt,
CC(C)=CCn1c2ccc(NC(=O)Nc3cccnc3)cc2c(=O)n1C,2,nt,-5,-5,21*,2,6,9.4*,
Cc1c(CCC(=O)O)c(=O)oc2cc(O)ccc12,-2,nt,-4,-1,40*,3,66*,79*,
Cc1ccccc1CN1CCCCC(NC(=O)Nc2cccc([N+](=O)[O-])c2)C1=O (configuration not stated),0,nt,nt,1,0,0,nt,nt,
CC(C)NC[C@H](O)c1ccc(O)c(O)c1,-2,i,2,-5,47*,-2,49*,51*,
Cc1c(Cl)c(=O)oc2cc(OC(C)C)ccc12,-1,nt,-4,-7,15*,1,1,3,
